Holding throughout (test): PBM; 200 nM protein, PBS
Common to all, as to settings: dsDNA, one strand shown

Assay [1] addresses HOXC9 (Homo sapiens, UniProt P31274 178-260, K195R).
For another assay, the target named is T1, NKX2-6 (Homo sapiens, UniProt A6NCS4 118-204, R150C).
T1 sequence: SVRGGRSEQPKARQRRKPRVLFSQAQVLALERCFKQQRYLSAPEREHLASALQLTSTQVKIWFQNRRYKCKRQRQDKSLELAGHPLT

The target of assay [2] is HOXC9 (Homo sapiens, UniProt P31274 178-260).
Assay [3] concerns the target HOXC9 (Homo sapiens, UniProt P31274 178-260, R193K).
Assay [4] addresses HOXC9 (Homo sapiens, UniProt P31274 178-260, R222W).
Assay [5] has as its target MSX2 (Homo sapiens, UniProt P35548 130-214, R199I).
Assay [6] has as its target HOXD13 (Homo sapiens, UniProt P35453 263-343, T313R).
The target of assay [7] is HOXD13 (Homo sapiens, UniProt P35453 263-343).
Assay [8] deals with MSX2 (Homo sapiens, UniProt P35548 130-214).
Assay [9] concerns the target HOXD13 (Homo sapiens, UniProt P35453 263-343, T313A).
Assay [10] deals with MSX2 (Homo sapiens, UniProt P35548 130-214, F161Y).
Another assay addresses PITX2 (Homo sapiens, UniProt Q99697 72-157).
Assay [11] deals with ALX1 (Homo sapiens, UniProt Q15699 118-204, L144V).
In assay [12] the target is ALX1 (Homo sapiens, UniProt Q15699 118-204, L144R).
Assay [13] deals with ALX1 (Homo sapiens, UniProt Q15699 118-204).
Assay [14] addresses HOXA2 (Homo sapiens, UniProt O43364 129-215, R185T).
For assay [15], the target named is HOXA2 (Homo sapiens, UniProt O43364 129-215, R185K).
Assay [16] deals with HOXA2 (Homo sapiens, UniProt O43364 129-215, Y150S).
Assay [17] concerns the target HOXA2 (Homo sapiens, UniProt O43364 129-215).

Results on 13 sequences are retold here after publication PMC11006913.

HOXC9 (Homo sapiens, UniProt P31274 178-260, K195R), sequence (P31274 178-260 K195R): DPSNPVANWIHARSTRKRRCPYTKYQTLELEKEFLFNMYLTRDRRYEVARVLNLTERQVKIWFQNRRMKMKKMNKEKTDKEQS
HOXC9 (Homo sapiens, UniProt P31274 178-260, R193K), sequence (P31274 178-260 R193K): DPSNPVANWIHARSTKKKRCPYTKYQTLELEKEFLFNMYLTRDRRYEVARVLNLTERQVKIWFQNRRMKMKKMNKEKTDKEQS
HOXD13 (Homo sapiens, UniProt P35453 263-343, T313R), sequence (P35453 263-343 T313R): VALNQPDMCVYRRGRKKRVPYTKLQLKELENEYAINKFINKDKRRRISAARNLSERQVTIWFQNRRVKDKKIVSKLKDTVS
HOXC9 (Homo sapiens, UniProt P31274 178-260), sequence (P31274 178-260): as the sequence (P31274 178-260 R193K) above, with K16R counted along it
HOXC9 (Homo sapiens, UniProt P31274 178-260, R222W), sequence (P31274 178-260 R222W): as the sequence (P31274 178-260 R193K) above, with K16R, R45W counted along it
HOXD13 (Homo sapiens, UniProt P35453 263-343, T313A), sequence (P35453 263-343 T313A): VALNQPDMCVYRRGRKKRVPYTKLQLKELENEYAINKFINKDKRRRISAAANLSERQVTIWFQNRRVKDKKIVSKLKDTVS
HOXD13 (Homo sapiens, UniProt P35453 263-343), sequence (P35453 263-343): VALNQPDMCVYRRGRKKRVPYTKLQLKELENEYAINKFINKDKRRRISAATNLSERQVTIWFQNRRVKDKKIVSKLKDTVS
HOXA2 (Homo sapiens, UniProt O43364 129-215), sequence (O43364 129-215): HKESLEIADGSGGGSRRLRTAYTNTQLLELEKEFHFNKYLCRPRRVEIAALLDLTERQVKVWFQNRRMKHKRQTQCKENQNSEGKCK
MSX2 (Homo sapiens, UniProt P35548 130-214), sequence (P35548 130-214): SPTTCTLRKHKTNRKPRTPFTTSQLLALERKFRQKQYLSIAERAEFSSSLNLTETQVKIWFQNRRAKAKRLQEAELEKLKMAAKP
MSX2 (Homo sapiens, UniProt P35548 130-214, R199I), sequence (P35548 130-214 R199I): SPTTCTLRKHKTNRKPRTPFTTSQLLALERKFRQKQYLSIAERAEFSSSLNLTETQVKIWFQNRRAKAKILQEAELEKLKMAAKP
HOXA2 (Homo sapiens, UniProt O43364 129-215, R185T), sequence (O43364 129-215 R185T): as the sequence (O43364 129-215) above, with R57T counted along it
HOXA2 (Homo sapiens, UniProt O43364 129-215, R185K), sequence (O43364 129-215 R185K): as the sequence (O43364 129-215) above, with R57K counted along it
ALX1 (Homo sapiens, UniProt Q15699 118-204, L144R), sequence (Q15699 118-204 L144R): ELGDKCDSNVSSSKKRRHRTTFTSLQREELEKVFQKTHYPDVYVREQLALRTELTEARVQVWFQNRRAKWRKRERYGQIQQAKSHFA
ALX1 (Homo sapiens, UniProt Q15699 118-204), sequence (Q15699 118-204): as the sequence (Q15699 118-204 L144R) above, with R27L counted along it
HOXA2 (Homo sapiens, UniProt O43364 129-215, Y150S), sequence (O43364 129-215 Y150S): as the sequence (O43364 129-215) above, with Y22S counted along it
ALX1 (Homo sapiens, UniProt Q15699 118-204, L144V), sequence (Q15699 118-204 L144V): as the sequence (Q15699 118-204 L144R) above, with R27V counted along it
MSX2 (Homo sapiens, UniProt P35548 130-214, F161Y), sequence (P35548 130-214 F161Y): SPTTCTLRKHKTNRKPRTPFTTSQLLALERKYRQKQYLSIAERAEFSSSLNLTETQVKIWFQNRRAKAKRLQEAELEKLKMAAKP

As to ACGTTGGG, the binding signal with HOXC9 [1] was 9.64 upbm affinity estimate (log intensity, higher = more binding, comparable within an allelic series); with NKX2-6 it was 9.44 upbm affinity estimate (log intensity, higher = more binding, comparable within an allelic series); in the assay with HOXC9 [2], 9.65 upbm affinity estimate (log intensity, higher = more binding, comparable within an allelic series); in the assay with HOXC9 [3], 9.64 upbm affinity estimate (log intensity, higher = more binding, comparable within an allelic series); with HOXC9 [4] it was 9.77 upbm affinity estimate (log intensity, higher = more binding, comparable within an allelic series).
Regarding TCGGGCCA, the binding signal is 9.7 upbm affinity estimate (log intensity, higher = more binding, comparable within an allelic series) in the assay with HOXC9 [1]; 9.78 upbm affinity estimate (log intensity, higher = more binding, comparable within an allelic series) in the assay with HOXC9 [2]; 9.6 upbm affinity estimate (log intensity, higher = more binding, comparable within an allelic series) with MSX2 [5]; 9.55 upbm affinity estimate (log intensity, higher = more binding, comparable within an allelic series) in the assay with HOXD13 [6]; 9.72 upbm affinity estimate (log intensity, higher = more binding, comparable within an allelic series) with HOXC9 [3]; 9.44 upbm affinity estimate (log intensity, higher = more binding, comparable within an allelic series) with HOXD13 [7]. Also, the binding signal is 9.63 upbm affinity estimate (log intensity, higher = more binding, comparable within an allelic series) with MSX2 [8]; 9.66 upbm affinity estimate (log intensity, higher = more binding, comparable within an allelic series) with HOXD13 [9]; 9.7 upbm affinity estimate (log intensity, higher = more binding, comparable within an allelic series) with HOXC9 [4]; 9.51 upbm affinity estimate (log intensity, higher = more binding, comparable within an allelic series) with MSX2 [10].
As for GCAGCGCC, the binding signal in the assay with HOXC9 [1] is 9.72 upbm affinity estimate (log intensity, higher = more binding, comparable within an allelic series); with HOXC9 [2], 9.88 upbm affinity estimate (log intensity, higher = more binding, comparable within an allelic series); in the assay with HOXD13 [6] it was 9.55 upbm affinity estimate (log intensity, higher = more binding, comparable within an allelic series); in the assay with PITX2, 7.75 upbm affinity estimate (log intensity, higher = more binding, comparable within an allelic series); with HOXC9 [3], 9.72 upbm affinity estimate (log intensity, higher = more binding, comparable within an allelic series); with HOXD13 [7] it was 9.61 upbm affinity estimate (log intensity, higher = more binding, comparable within an allelic series). The binding signal in the assay with HOXD13 [9] was 9.59 upbm affinity estimate (log intensity, higher = more binding, comparable within an allelic series); with HOXC9 [4], 9.72 upbm affinity estimate (log intensity, higher = more binding, comparable within an allelic series).
Regarding CCCAGGTC, the binding signal in the assay with HOXC9 [1] is 9.66 upbm affinity estimate (log intensity, higher = more binding, comparable within an allelic series); in the assay with HOXC9 [2], 9.74 upbm affinity estimate (log intensity, higher = more binding, comparable within an allelic series); in the assay with ALX1 [11], 6.5 upbm affinity estimate (log intensity, higher = more binding, comparable within an allelic series); with HOXC9 [3], 9.58 upbm affinity estimate (log intensity, higher = more binding, comparable within an allelic series); in the assay with ALX1 [12], 6.45 upbm affinity estimate (log intensity, higher = more binding, comparable within an allelic series); in the assay with HOXC9 [4], 9.65 upbm affinity estimate (log intensity, higher = more binding, comparable within an allelic series). Besides, in the assay with ALX1 [13], the binding signal is 6.46 upbm affinity estimate (log intensity, higher = more binding, comparable within an allelic series).
Take CCCTGCGG: the binding signal is 9.55 upbm affinity estimate (log intensity, higher = more binding, comparable within an allelic series) with HOXC9 [1]; 7.02 upbm affinity estimate (log intensity, higher = more binding, comparable within an allelic series) with HOXA2 [14]; 9.73 upbm affinity estimate (log intensity, higher = more binding, comparable within an allelic series) with HOXC9 [2]; 9.39 upbm affinity estimate (log intensity, higher = more binding, comparable within an allelic series) with HOXD13 [6]; 9.6 upbm affinity estimate (log intensity, higher = more binding, comparable within an allelic series) with HOXC9 [3]; 10.3 upbm affinity estimate (log intensity, higher = more binding, comparable within an allelic series) with HOXA2 [15]. In addition, the binding signal is 9.44 upbm affinity estimate (log intensity, higher = more binding, comparable within an allelic series) with HOXD13 [7]; 9.6 upbm affinity estimate (log intensity, higher = more binding, comparable within an allelic series) in the assay with HOXD13 [9]; 9.56 upbm affinity estimate (log intensity, higher = more binding, comparable within an allelic series) in the assay with HOXC9 [4]; 10.5 upbm affinity estimate (log intensity, higher = more binding, comparable within an allelic series) in the assay with HOXA2 [16]; 7 upbm affinity estimate (log intensity, higher = more binding, comparable within an allelic series) in the assay with HOXA2 [17].
Regarding ATATTGCA, the binding signal in the assay with HOXC9 [1] was 11.2 upbm affinity estimate (log intensity, higher = more binding, comparable within an allelic series); with HOXC9 [2], 11.2 upbm affinity estimate (log intensity, higher = more binding, comparable within an allelic series); in the assay with HOXC9 [3], 11.3 upbm affinity estimate (log intensity, higher = more binding, comparable within an allelic series).
Take CCCCAGCC: the binding signal with HOXC9 [1] was 9.49 upbm affinity estimate (log intensity, higher = more binding, comparable within an allelic series); with HOXC9 [2], 9.68 upbm affinity estimate (log intensity, higher = more binding, comparable within an allelic series); in the assay with HOXC9 [3] it was 9.69 upbm affinity estimate (log intensity, higher = more binding, comparable within an allelic series); with HOXC9 [4], 9.68 upbm affinity estimate (log intensity, higher = more binding, comparable within an allelic series).
As to GAGATAAA, the binding signal is 11.1 upbm affinity estimate (log intensity, higher = more binding, comparable within an allelic series) with HOXC9 [1]; 11.1 upbm affinity estimate (log intensity, higher = more binding, comparable within an allelic series) with HOXC9 [2]; 11.1 upbm affinity estimate (log intensity, higher = more binding, comparable within an allelic series) with HOXC9 [3].
On to TAAGAATA, for which the binding signal in the assay with HOXC9 [1] is 10.9 upbm affinity estimate (log intensity, higher = more binding, comparable within an allelic series); with HOXC9 [2], 10.8 upbm affinity estimate (log intensity, higher = more binding, comparable within an allelic series); in the assay with HOXC9 [3] it was 10.9 upbm affinity estimate (log intensity, higher = more binding, comparable within an allelic series).
As for CCTCCAGG, the binding signal in the assay with HOXC9 [1] was 9.43 upbm affinity estimate (log intensity, higher = more binding, comparable within an allelic series); with HOXC9 [2], 9.47 upbm affinity estimate (log intensity, higher = more binding, comparable within an allelic series); with HOXC9 [3] it was 9.34 upbm affinity estimate (log intensity, higher = more binding, comparable within an allelic series); in the assay with HOXC9 [4], 9.67 upbm affinity estimate (log intensity, higher = more binding, comparable within an allelic series).
With CTCACCAG, the binding signal was 9.79 upbm affinity estimate (log intensity, higher = more binding, comparable within an allelic series) in the assay with HOXC9 [1]; 9.75 upbm affinity estimate (log intensity, higher = more binding, comparable within an allelic series) with HOXC9 [2]; 9.75 upbm affinity estimate (log intensity, higher = more binding, comparable within an allelic series) with HOXC9 [3]; 9.9 upbm affinity estimate (log intensity, higher = more binding, comparable within an allelic series) in the assay with HOXC9 [4].
As to CGTAAAGA, the binding signal is 11.1 upbm affinity estimate (log intensity, higher = more binding, comparable within an allelic series) in the assay with HOXC9 [1]; 11.2 upbm affinity estimate (log intensity, higher = more binding, comparable within an allelic series) with HOXC9 [2]; 11.2 upbm affinity estimate (log intensity, higher = more binding, comparable within an allelic series) with HOXC9 [3].
Take CGTTAAAG: the binding signal in the assay with HOXC9 [1] is 11.3 upbm affinity estimate (log intensity, higher = more binding, comparable within an allelic series); with HOXC9 [2], 11.4 upbm affinity estimate (log intensity, higher = more binding, comparable within an allelic series); with HOXC9 [3], 11.3 upbm affinity estimate (log intensity, higher = more binding, comparable within an allelic series).
